Hits are enriched below; roughly 18% of the tested compounds scored in any of these assays.
DT40 TDP1 no CPT: qHTS for Inhibitors of human tyrosyl-DNA phosphodiesterase 1 (TDP1): qHTS in cells in absence of CPT | DT40 Tdp1-/- hTDP1 cells, no CPT, ATP luminescence, 48 h | AID 686978, 2013 | 420,000 tested, 15% active | Potency, µM (titrated, usually from 46.2 µM), without a hit: at the highest dose activity change, negative = growth inhibition, most hits filed as inhibitors; note: potency is the fitted concentration of half-maximal effect; nearly all actives have a fitted effect of over 55% in size
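Chicken DT40 Tdp1-/- cells complemented with human TDP1, screened without camptothecin (DMSO vehicle only), 400 cells/well. Compounds pin-transferred, cells incubated at 37 °C for at least 48 hr. Growth read as ATP-dependent luminescence (CellTiter-Glo, 30 min at RT).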
Gal4-VP16 FLuc: VP16 counterscreen qHTS for inhibitors of ROR gamma transcriptional activity; Drosophila S2 Gal4-VP16 UAS-luciferase, luminescence, 20 h; Potency, µM (highest dose often 53.6 µM), for inactives: at the highest dose activity, negative = inhibition, usual class: inhibitors; 310,000 tested, 3.5% active;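 note: Gal4-VP16 expression switched on by copper sulfate through the metallothionein promoter; potency is the fitted concentration of half-maximal effect; nearly all actives have a fitted effect of over 50% in size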
TDP1 cell CPT: qHTS for Inhibitors of human tyrosyl-DNA phosphodiesterase 1 (TDP1): qHTS in cells in presence of CPT. AID 686979, 2013. 420,000 tested, 12% active. chicken DT40 Tdp1-/-;hTDP1 cells + 20 nM CPT, ATP luminescence, 48 h. Potency, µM (doses to about 46.2 µM), without a hit: at the highest dose activity change, negative = growth inhibition, actives largely listed as inhibitors; note: potency is the fitted concentration of half-maximal effect; nearly all actives have a fitted effect of over 55% in size
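Chicken DT40 Tdp1-/- cells stably complemented with human TDP1 were seeded at 400 cells/well in medium containing 20 nM camptothecin, exposed to pin-transferred compounds, and grown at 37 °C for at least 48 hr. Viability was read as ATP luminescence.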
RORg inh: qHTS for inhibitors of ROR gamma transcriptional activity. AID 2551, 2010. 310,000 tested, 5.4% active. Potency, µM (titrated, usually from 53.6 µM), without a hit: at the highest dose activity change, negative = inhibition, hits mostly inhibitors. Drosophila S2 Gal4-RORgamma UAS-luciferase reporter, 20 h. Nuclear receptor ROR-gamma (Mus musculus), P51450; note: potency is the fitted concentration of half-maximal effect; nearly all actives have a fitted effect of over 60% in size
Target sequence (P51450 whole entry, looked up, the tested form may be a part): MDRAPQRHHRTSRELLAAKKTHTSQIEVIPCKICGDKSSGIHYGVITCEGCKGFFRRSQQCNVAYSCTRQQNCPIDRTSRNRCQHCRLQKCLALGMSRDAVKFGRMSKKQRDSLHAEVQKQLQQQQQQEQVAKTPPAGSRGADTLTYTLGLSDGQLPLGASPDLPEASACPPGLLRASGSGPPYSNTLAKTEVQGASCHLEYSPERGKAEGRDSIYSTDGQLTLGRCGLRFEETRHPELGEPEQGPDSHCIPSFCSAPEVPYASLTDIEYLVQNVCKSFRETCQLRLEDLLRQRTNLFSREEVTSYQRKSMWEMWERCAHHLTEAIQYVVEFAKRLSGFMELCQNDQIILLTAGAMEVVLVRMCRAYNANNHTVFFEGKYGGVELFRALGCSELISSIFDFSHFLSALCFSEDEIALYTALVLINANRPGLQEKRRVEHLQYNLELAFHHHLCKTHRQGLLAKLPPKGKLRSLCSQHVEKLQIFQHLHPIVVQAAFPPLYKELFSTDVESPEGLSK
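Drosophila Schneider cells stably carrying a metallothionein-driven Gal4 DBD–ROR gamma fusion and a UAS-Photinus luciferase reporter were exposed to compound for 1 hr, then induced with copper sulfate (700 uM final) for 20 hr at ambient temperature before luminescence reading.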
IL1B secr inh: qHTS for Inhibitors of Inflammasome Signaling: IL-1-beta AlphaLISA Primary Screen | AID 743279, 2014 | activity change, % at 57.5 µM | 360,000 tested, 4.7% active | THP-1 LPS/ATP IL-1B secretion, AlphaLISA, 16 h; stronger effect = lower value; in the data active = activity change below about -50%; inconclusive = mostly about -30% to -49%
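Secreted IL-1B measured by AlphaLISA bead assay after 16 h compound exposure of THP-1 cells; compounds (final up to 57.5 uM) added 1 h before LPS (250 ng/mL) and ATP (1.25 mM) stimulation; lower signal means less secretion.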
LDHA inh: qHTS assay for inhibitors of human lactate dehydrogenase; AID 1347041, 2019; purified LDHA, NADH/diaphorase-resazurin fluorescence; stronger effect = lower value; L-lactate dehydrogenase A chain (Homo sapiens), P00338; activity change, % (values are at about 110 or 230 µM); 480,000 tested, 0.15% active; in the data active = activity change below about -30%; inconclusive = mostly about -25% to -30%;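 note: plate controls were DMSO wells for no effect and wells without enzyme for full effect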
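Remaining NADH was detected by diaphorase (0.133 mg/mL) converting 37 µM resazurin to fluorescent resorufin, read at 0 and 20 minutes. The preceding 5-minute room-temperature reaction used 2 nM LDHA, 0.2 mM sodium pyruvate and 0.06 mM NADH at pH 7.4.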
* marks the source's active call; other numbers are inactive results. Unless noted, calls come from the whole dose curve; as a rule, active = well fitted curve in the direction sought with a large enough effect; inconclusive = small, poorly fitted or top-dose-only effect, or another doubt; inactive = no such curve, though single readings can be large; an effect the other way counts as inactive or inconclusive. Unless noted, % is set by controls: 0 for no effect and ±100 for the full control effect.

How did Cc1ccc(-c2cnc(C(O)c3ccc(Cl)c(F)c3)[nH]2)cc1 (stereo not drawn) do in these assays?
DT40 TDP1 no CPT: inconclusive; TDP1 cell CPT: inconclusive; IL1B secr inh: 2; LDHA inh: -8

How did CCCCCn1nc(C(=O)OCC(=O)c2cc(C)n(CCC)c2C)c2ccccc2c1=O do in these assays?
LDHA inh: 1

Results for Cc1coc2c(C)c3oc(=O)c(CCC(=O)NCCc4ccccc4F)c(C)c3cc12 ?
DT40 TDP1 no CPT: 16µM*; TDP1 cell CPT: inconclusive; LDHA inh: -2

Results for CCOc1ccc(NC(=O)NC2(C(F)(F)F)Oc3ccccc3O2)cc1 ?
LDHA inh: 83

How did COc1ccc(CCn2c(N)c(C(=O)NCc3ccco3)c3nc4ccccc4nc32)cc1 do in these assays?
DT40 TDP1 no CPT: 13µM*; Gal4-VP16 FLuc: inconclusive; TDP1 cell CPT: 12µM*; RORg inh: inconclusive; IL1B secr inh: -86*; LDHA inh: -5

How did CCCNC(=S)N1CCN(c2nc(-c3cccc(OC)c3)cs2)CC1 do in these assays?
DT40 TDP1 no CPT: inconclusive; Gal4-VP16 FLuc: -22%; TDP1 cell CPT: inconclusive; RORg inh: -9%; IL1B secr inh: -59*; LDHA inh: -4

How did CN(N=Cc1ccccc1O)c1ccc2ccccc2n1 do in these assays?
DT40 TDP1 no CPT: -28%; TDP1 cell CPT: -12%; IL1B secr inh: 29; LDHA inh: 3

How did CC(C)Nc1nc(-c2cccnc2)nc(-c2ccccc2)c1C#N do in these assays?
DT40 TDP1 no CPT: -4%; Gal4-VP16 FLuc: 0%; TDP1 cell CPT: -10%; RORg inh: 1%; IL1B secr inh: -3; LDHA inh: -2

How did COc1ccccc1C1CCN(Cc2c(C)[nH]c3ccccc23)CC1 do in these assays?
DT40 TDP1 no CPT: 5.8µM*; Gal4-VP16 FLuc: 1%; TDP1 cell CPT: 4.6µM*; RORg inh: 35%; LDHA inh: -1

Results for CC1=C(C(=O)N2CCOCC2)C(c2ccccc2Cl)C2=C(CCCC2=O)N1 (stereo not drawn) ?
LDHA inh: 1

How did O=C(O)c1ccc(N/N=C/c2ccc3nccnc3c2)cc1 do in these assays?
DT40 TDP1 no CPT: 12µM*; Gal4-VP16 FLuc: 0.32µM*; TDP1 cell CPT: 12µM*; RORg inh: 0.1µM*; IL1B secr inh: -9; LDHA inh: -3

How did O=C(NCc1ccncc1)c1nc(Cc2c[nH]c3ccccc23)no1 do in these assays?
LDHA inh: 10

Results for CCc1ccc2ncc(S(=O)(=O)c3ccc(C)c(C)c3)c(N3CCCC3)c2c1 ?
DT40 TDP1 no CPT: 15µM*; Gal4-VP16 FLuc: inconclusive; TDP1 cell CPT: 23µM*; RORg inh: inconclusive; IL1B secr inh: -25; LDHA inh: 3

Results for Cc1ccc(C)c(NC(=O)c2ccccc2NS(=O)(=O)c2cc([N+](=O)[O-])ccc2C)c1 ?
DT40 TDP1 no CPT: 4.1µM*; Gal4-VP16 FLuc: 14µM*; TDP1 cell CPT: 3.3µM*; RORg inh: inconclusive; IL1B secr inh: inconclusive; LDHA inh: -2

Results for COc1ccccc1-c1cnn2c(NCc3ccccc3)cc(C)nc12 ?
DT40 TDP1 no CPT: inconclusive; Gal4-VP16 FLuc: 5%; TDP1 cell CPT: inconclusive; RORg inh: 1%; IL1B secr inh: -20; LDHA inh: -1

What do the screens show for `Cc1cc(C)c(C#N)c(SCC(=O)c2ccccc2)n1`?
DT40 TDP1 no CPT: -46%; Gal4-VP16 FLuc: -7%; TDP1 cell CPT: 16µM*; RORg inh: 2%; IL1B secr inh: -12; LDHA inh: 2
